Experimental data from PubChem BioAssay (NCATS).
“And” between values parts separate entries of the source, which are not always exact repeats. Equal entries are not always repeated. Results filed as inconclusive are left out. The source made the active and inactive calls. Unless noted, calls follow the shape of the dose curve; as a rule, active = well fitted curve in either direction with a large enough effect (not every such curve was filed as active); inconclusive = small, poorly fitted or top-dose-only effect, or another doubt; inactive = flat fitted curve, though single readings scatter.

Tests used:
[1] = AP1 Signaling Pathway (AID 357); details: ME-180 AP-1-bla reporter, EGF-induced, beta-lactamase ratio, 5 h;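 also: ME-180 reporter cells stimulated with EGF at its EC50 level; % is scaled to controls: 0 for no effect and ±100 for the full control effect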
Outline: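 First, ME-180 AP-1-bla cells were cultured overnight at 37 °C in low-serum Opti-MEM. Next, titrated compounds with EC50 EGF were incubated 5 hours. Finally, CCF4 was added for 2.5 hours and the 460/530 nm ratio recorded.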

[2] = molecular target: Cytochrome P450 1A2 (Homo sapiens) (UniProt P05177); test: p450-cyp1a2 (AID 410; calls by dose curve; also: potency is read from the fitted curve at half-maximal effect;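 as to activity change, negative = inhibition: -100% = full effect of reference inhibitor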)
Cytochrome P450 1A2 (Homo sapiens), sequence (P05177 whole entry, looked up): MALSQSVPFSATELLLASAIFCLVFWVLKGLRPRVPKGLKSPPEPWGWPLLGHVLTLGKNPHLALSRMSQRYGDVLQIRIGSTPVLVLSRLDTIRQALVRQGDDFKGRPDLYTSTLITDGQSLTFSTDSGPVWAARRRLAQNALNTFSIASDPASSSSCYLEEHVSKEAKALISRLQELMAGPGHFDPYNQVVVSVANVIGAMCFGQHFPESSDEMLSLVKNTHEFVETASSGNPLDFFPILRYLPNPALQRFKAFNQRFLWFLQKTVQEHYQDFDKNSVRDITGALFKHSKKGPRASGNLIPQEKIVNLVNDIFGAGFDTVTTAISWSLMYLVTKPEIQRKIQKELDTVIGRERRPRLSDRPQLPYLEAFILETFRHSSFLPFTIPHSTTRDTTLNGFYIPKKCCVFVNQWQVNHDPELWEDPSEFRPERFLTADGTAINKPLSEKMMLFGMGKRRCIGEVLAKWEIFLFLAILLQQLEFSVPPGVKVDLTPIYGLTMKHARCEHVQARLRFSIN
Outline: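 Luminescent demethylation readout: Luciferin-ME (100uM, equal to Km) turned over by 20nM CYP1A2 for 60 min at room temperature after NADPH regeneration addition, following 10 min compound preincubation. Normalization used 57 uM furafylline as full inhibition.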

[3] = Cell Viability - BJ (AID 421; calls by dose curve;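 also: potency is read from the fitted curve at half-maximal effect; cells exposed to compound for 40 hours at 37 °C before readout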); details: BJ fibroblast viability, qHTS
Outline: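 Normal human BJ foreskin fibroblasts, 1500/well in complete medium, treated 40 hr at 37 °C. Cellular ATP by CellTiter-Glo luminescence; normalized to DMSO and 100 uM tamoxifen, AC50 from Hill fit.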

[4] = Cell Viability - Jurkat (AID 426;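 active = dose-dependent loss of cell ATP signal giving a full or clear fitted curve, ranked by lower potency value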; also: potency is read from the fitted curve at half-maximal effect); details: qHTS
Outline: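 Cytotoxicity taken as drop in cellular ATP (CellTiter-Glo luminescence, 20 min room temperature) after 40 hr, 37C treatment of 5000 Jurkat Clone E6-1 cells per well; concentration-response fitted with Hill equation for AC50.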

[5] = Cell Viability - Hek293 (AID 427;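 active = compounds whose dose-response curve shows a full or clear partial loss of cell viability, called from curve shape rather than a numeric limit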;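 also: potency is read from the fitted curve at half-maximal effect; cells exposed to compound for 40 hours at 37 °C before reading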); details: qHTS
Outline: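 HEK293 cells in complete medium were exposed to compound for 40 hr at 37 °C, then cellular ATP was read by CellTiter-Glo luminescence. Data were normalized to DMSO (basal) and 100 uM tamoxifen (100% inhibition), and AC50 came from Hill fits.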

[6] = Cell Viability - HepG2 (AID 433; calls by dose curve;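 also: potency is read from the fitted curve at half-maximal effect; potency for ATP loss meaning cytotoxicity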); details: qHTS
Outline: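 Cytotoxicity read as ATP loss (CellTiter-Glo luminescence) after 40 hr compound exposure of HepG2, 1500 cells/well, 37 °C. AC50 by Hill equation; 0% set by DMSO, 100% inhibition by 100 uM tamoxifen.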

[7] = Cell Viability - MRC5 (AID 434; calls by dose curve;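 also: potency is read from the fitted curve at half-maximal effect; potency reflects cytotoxicity seen as loss of intracellular ATP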); details: MRC5 lung fibroblast viability, qHTS
Outline: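 AC50 values come from Hill-equation fits of intracellular ATP loss, measured by CellTiter-Glo luminescence. Normal lung fibroblasts (MRC5) had 40 hr compound treatment at 37 C, normalized between DMSO and 100 uM tamoxifen.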

[8] = Cell Viability - SK-N-SH (AID 435; calls by dose curve; also: potency is read from the fitted curve at half-maximal effect); details: SK-N-SH neuroblastoma cell viability qHTS
Outline: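 qHTS cytotoxicity: CellTiter-Glo ATP luminescence after 40 h compound exposure of human neuroblastoma SK-N-SH cells at 37 °C. AC50 derived by Hill-equation fitting, with DMSO as basal and 100 uM tamoxifen as full inhibition.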

[9] = NFAT Signaling Pathway (AID 444); details: Jurkat NFAT-bla M1, carbachol, beta-lactamase ratio, 5 h;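 also: carbachol stimulus at about its EC50 of 1 µM final; % is scaled to controls: 0 for no effect and ±100 for the full control effect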
Outline: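 Read-out: CCF4 FRET ratio (460 nm/530 nm) after 1 h RT dye loading, used for %activity and AC50 from titration series. Cells: Jurkat NFAT-β-lactamase/M1 line, treated with compound plus 1 uM carbachol for 5 h, 37 °C.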

[10] = Stat Signaling Pathway (AID 446); details: ME-180 (cervical carcinoma) SIE beta-lactamase reporter, IL-6 stimulated, 5 h;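 also: ME-180 cervical cancer cells given 40 pM IL-6 alongside compound; SIE-controlled beta-lactamase reporter measured as 460/530 nm FRET emission ratio; % is scaled to controls: 0 for no effect and ±100 for the full control effect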
Outline: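 Normalization used AC90 stimulation (300 pM IL-6) and AC90 inhibition (125 nM pan-JAK inhibitor at 40 pM IL-6). The underlying signal is SIE-driven beta-lactamase in ME-180 cells after 5 h IL-6 exposure with compound.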

[11] = molecular target: Glucocorticoid receptor (Homo sapiens) (UniProt P04150); test: GR-GFP Redistribution (AID 450;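 active = compounds whose dose series gives a full or clear partial fitted curve of increased nuclear translocation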; also: potency is read from the fitted curve at half-maximal effect); details: U2OS GR-GFP nuclear translocation, laser cytometry, 2 h
Glucocorticoid receptor (Homo sapiens), sequence (P04150 whole entry, looked up, the tested form may be a part): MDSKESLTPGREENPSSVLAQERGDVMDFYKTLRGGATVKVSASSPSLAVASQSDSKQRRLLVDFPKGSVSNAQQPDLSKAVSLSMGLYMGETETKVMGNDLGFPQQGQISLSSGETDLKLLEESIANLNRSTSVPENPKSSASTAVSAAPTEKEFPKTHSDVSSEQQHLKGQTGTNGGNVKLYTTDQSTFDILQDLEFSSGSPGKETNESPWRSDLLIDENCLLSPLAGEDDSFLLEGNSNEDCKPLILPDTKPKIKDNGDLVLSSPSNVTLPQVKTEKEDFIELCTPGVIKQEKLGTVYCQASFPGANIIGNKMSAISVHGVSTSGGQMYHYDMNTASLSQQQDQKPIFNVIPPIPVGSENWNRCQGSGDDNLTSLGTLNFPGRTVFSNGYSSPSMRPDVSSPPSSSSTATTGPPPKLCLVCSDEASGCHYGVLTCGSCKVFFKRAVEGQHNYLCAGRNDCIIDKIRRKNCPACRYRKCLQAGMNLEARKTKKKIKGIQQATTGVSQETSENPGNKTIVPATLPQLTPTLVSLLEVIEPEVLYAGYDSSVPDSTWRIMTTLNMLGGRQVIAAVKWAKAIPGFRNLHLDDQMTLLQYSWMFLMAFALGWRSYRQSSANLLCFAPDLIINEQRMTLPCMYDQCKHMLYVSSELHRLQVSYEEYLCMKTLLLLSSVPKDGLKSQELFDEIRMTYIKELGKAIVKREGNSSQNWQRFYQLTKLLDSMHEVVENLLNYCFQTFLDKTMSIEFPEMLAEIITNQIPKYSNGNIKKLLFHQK

[12] = molecular target: Glucocorticoid receptor (Homo sapiens) (UniProt P04150); test: GR-EFC Redistribution (AID 451; calls by dose curve; also: potency is read from the fitted curve at half-maximal effect); details: CHO-K1 GR-EFC translocation, beta-gal luminescence, 2 h
Outline: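 Translocation of GR-ED fusion to nuclear EA restores b-gal, read by luminescence after 1 h room-temperature detection. Engineered CHO-K1 biosensor cells, 1,000/well, exposed 2 h at 37 C to titrations up to 46 uM final.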

[13] = molecular target: Mitogen-activated protein kinase 10 (Mus musculus) (UniProt Q61831); test: JNK3 AlphaScreen Assay (AID 530);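 also: kinase came from lysate of stimulated human HepG2 cells; signal reports phosphorylation of biotinylated GST-cJun 1-79 at Ser73 with 10 µM ATP; % is scaled to controls: 0 for no effect and ±100 for the full control effect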
Outline: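 qHTS titrations with 15 min compound pre-incubation before adding ATP (10 uM final). Read-out: AlphaScreen of Ser73-phosphorylated biotin-GST-cJun using HepG2 lysate JNK3 activated by IL-1β and TNFα.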

[14] = Cell Viability - N2a (AID 540; active = well fitted curve in the direction sought with a large enough effect; an effect the other way counts as inactive or inconclusive;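 also: plate controls were DMSO alone for no effect and tamoxifen control for full effect; nearly all actives have a fitted effect of over 45% in size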)
Outline: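 CellTiter-Glo ATP luminescence, read 20 min after reagent at room temperature, reported viability following 40 h compound treatment at 37 °C. N2a mouse neuroblastoma cells seeded 1500/well; Hill equation gave AC50.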

[15] = Cell Viability - NIH 3T3 (AID 541; active = well fitted curve in the direction sought with a large enough effect; an effect the other way counts as inactive or inconclusive;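 also: plate controls were DMSO alone for no effect and tamoxifen positive control for full effect; nearly all actives have a fitted effect of over 25% in size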)
Outline: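 Intracellular ATP (CellTiter-Glo luminescence, 20 min at room temperature) measured after 40 hr compound exposure at 37 °C of 1000 NIH 3T3 mouse fibroblasts/well in complete medium; AC50 derived by Hill-equation modelling of qHTS concentration-response curves.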

[16] = Cell Viability - HUV-EC-C (AID 542; active = well fitted curve in the direction sought with a large enough effect; an effect the other way counts as inactive or inconclusive; also: % is scaled to controls: 0 for no effect and ±100 for the full control effect; nearly all actives have a fitted effect of over 35% in size)
Outline: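 CellTiter-Glo luminescence measured ATP loss in HUV-EC-C cells (1000/well) after 40 hr compound exposure at 37 °C, in complete culture medium. Concentration-response data were Hill-fitted to give AC50.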

[17] = Cell Viability - H-4-II-E (AID 543; active = well fitted curve in the direction sought with a large enough effect; an effect the other way counts as inactive or inconclusive; also: % is scaled to controls: 0 for no effect and ±100 for the full control effect; nearly all actives have a fitted effect of over 35% in size)
Outline: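 CellTiter-Glo luminescence (intracellular ATP) measured after 40 h compound exposure at 37 °C in H-4-II-E rat hepatoma cells seeded at 1500/well. Values are AC50s fitted with the standard Hill equation.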

[18] = Cell Viability - SH-SY5Y (AID 544; active = well fitted curve in the direction sought with a large enough effect; an effect the other way counts as inactive or inconclusive;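 also: 0% = DMSO alone and -100% = 100 µM tamoxifen; nearly all actives have a fitted effect of over 55% in size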)
Outline: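 Cytotoxicity measured via ATP-dependent luciferase luminescence (CellTiter-Glo) following 40 h, 37 °C exposure of 1500 SH-SY5Y cells per well. Concentration-response data were fitted with the standard Hill equation to give AC50.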

[19] = Cell Viability - Renal Proximal Tubule (AID 545; active = well fitted curve in the direction sought with a large enough effect; an effect the other way counts as inactive or inconclusive;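 also: 0% = DMSO only and -100% = 100 µM tamoxifen; nearly all actives have a fitted effect of over 40% in size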)
Outline: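 Viability taken as intracellular ATP (CellTiter-Glo luminescence) after 40 hr, 37 °C compound treatment of primary proximal tubule cells from rat kidney, 1000 cells/well; Hill-equation fits of qHTS concentration-response data gave AC50.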

[20] = at 38 µM (top of the series) unless noted

CC(=O)C(C)=O
inactive: activity change, negative = inhibition [1, 20] -3.27% | Potency [2] | Potency [3] > 92 µM | Potency [4] > 92 µM | Potency [5] > 92 µM | Potency [6] > 92 µM | Potency [7] > 92 µM | Potency [8] > 92 µM | activity change, negative = inhibition [9, 20] 3.23% | activity, negative = inhibition [10, 20] 31.9% | Potency [11] > 46 µM | Potency [12] > 46 µM | outcome [13] | outcome [14] | outcome [15] | outcome [16] | outcome [17] | outcome [18] | outcome [19]

CC(C)NC[C@H](O)COc1ccc(CC(N)=O)cc1
inactive: activity change, negative = inhibition ([1]; at 17.2 µM (top of the series)) -3.59% and 11.3% | activity change, negative = inhibition ([1]; at 38 µM (top of the series)) 0.299% and 0.963% and -3.89%

COc1ccc(C(=O)NCc2cccnc2)cc1C(=O)NCc1cccnc1
inactive: activity change, negative = inhibition ([1]; at 17.2 µM (top of the series)) 9.58% | activity change, negative = inhibition ([1]; at 38 µM (top of the series)) 4.86% | activity, negative = inhibition ([10]; at 17.2 µM (top of the series)) 2.24% | activity, negative = inhibition ([10]; at 38 µM (top of the series)) -27.6% | Potency [11] > 46 µM and > 20.6 µM | Potency [12] > 46 µM and > 20.6 µM | outcome [13]

COc1ccc(-c2ccc(N)[n+](CCCC(=O)O)n2)cc1
inactive: activity change, negative = inhibition ([1]; at 17.2 µM (top of the series)) -6.26% | activity change, negative = inhibition ([1]; at 38 µM (top of the series)) -9.04% | Potency [2] | activity, negative = inhibition [10, 20] 5.04% [at 17.2 µM] | Potency [11] > 46 µM and > 20.6 µM | Potency [12] > 46 µM and > 20.6 µM | outcome [13]

C#CCn1c(=O)c2c(ncn2C)n(C)c1=O
inactive: activity change, negative = inhibition [1, 20] 8.56% | Potency [2] | activity change, negative = inhibition [9, 20] 5.67% | activity, negative = inhibition [10, 20] 16.8% | Potency [11] > 46 µM | Potency [12] > 46 µM

O=C(O)c1cc2cc(F)ccc2[nH]1
inactive: activity change, negative = inhibition ([1]; at 17.2 µM (top of the series)) 14.4% | activity change, negative = inhibition ([1]; at 38 µM (top of the series)) 0.264% | Potency [2] | activity change, negative = inhibition ([9]; at 17.2 µM (top of the series)) -6.32% | activity change, negative = inhibition ([9]; at 38 µM (top of the series)) -3.11% | activity, negative = inhibition [10, 20] -0.809% [at 17.2 µM] | Potency [11] > 46 µM and > 20.6 µM | Potency [12] > 46 µM | outcome [13]

O=c1[nH]c2ccccc2c2ccccc12
inactive: activity change, negative = inhibition [1, 20] -9.69% | activity change, negative = inhibition [9, 20] 8.86% | activity, negative = inhibition [10, 20] -7.28% | Potency [11] > 46 µM | Potency [12] > 46 µM | outcome [13]
active: Potency [2] 0.251 µM

O=C(O)c1cc(=O)cc(C(=O)O)[nH]1
inactive: activity change, negative = inhibition [1, 20] -11.2% | Potency [2] | activity change, negative = inhibition [9, 20] -5.4% | activity, negative = inhibition [10, 20] 10.8% | Potency [11] > 46 µM | Potency [12] > 46 µM | outcome [13]
